Laboratory results from the supplement of paper PMC6555819.

Tests used:
Assay in all cases: PBM binding z-score (relative to random genomic background probes); higher = stronger binding; sequences stand for … in GC…GCGATTGACAGCGTAGAATGAAGG
[1] = tested on: FXR:RXRa (NR concentration 270 nM, RXRa partner concentration 90 nM)
Outline: (§1)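 Binding z-scores take random background probes as their reference. They come from custom Agilent 4×180K protein-binding microarrays incubated 1 h with ligand-free nuclear receptor dimers, with antibodies against each partner (one per run) detecting binding. Scanned fluorescence was regression-normalized.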

[2] = tested on: LXRa:RXRa (NR concentration 270 nM, RXRa partner concentration 90 nM)
Outline: as §1

[3] = tested on: LXRa homodimer (NR concentration 270 nM)
Outline: as §1

[4] = tested on: LXRb:RXRa (NR concentration 270 nM, RXRa partner concentration 90 nM)
Outline: as §1

[5] = tested on: LXRb homodimer (NR concentration 270 nM)
Outline: as §1

[6] = tested on: PPARa:RXRa (NR concentration 270 nM, RXRa partner concentration 90 nM)
Outline: as §1

[7] = tested on: PPARg:RXRa (NR concentration 180 nM, RXRa partner concentration 90 nM)
Outline: as §1

[8] = tested on: PPARg:RXRa 270nM:90nM, anti-RXR (NR concentration 270 nM, RXRa partner concentration 90 nM)
Outline: as §1

[9] = tested on: PPARg:RXRa 30nM:10nM, anti-RXR (NR concentration 30 nM, RXRa partner concentration 10 nM)
Outline: as §1

[10] = tested on: PPARg:RXRa 90nM:30nM, anti-RXR (NR concentration 90 nM, RXRa partner concentration 30 nM)
Outline: as §1

Row | Sequence | PBM binding z-score [1] | PBM binding z-score [2] | PBM binding z-score [3] | PBM binding z-score [4] | PBM binding z-score [5] | PBM binding z-score [6] | PBM binding z-score [7] | PBM binding z-score [8] | PBM binding z-score [9] | PBM binding z-score [10]
1 | TCTGGTAGATCAAAGGTTAAGAAAGCCGAAGCCT | 1.8 | 2.1 | 0.139 | 2.08 | -0.305 | 3.73 | 6.37 | 6.52 | 5.92 | 6.95
2 | AGAACGAGGGCACGATGAGTTGATAGCAGAGTAG | 0.874 | 0.721 | -0.147 | 0.286 | -0.796 | 2.29 | 2.6 | 2.02 | 0.778 | 1.51
3 | CACGAAAGGTCGTGCTCAGGTGAGTATACCAAAC | 5.58 | 4.3 | 0.166 | 3.44 | 0.848 | 4.88 | 3.14 | 3.97 | 1.14 | 2.72
4 | TCTTGTAGATCAACAGGGGGTTAAGAAAGATCGA | 1.48 | 2.69 | 0.266 | 3.75 | 8.09 | 2.75 | 0.692 | 2.99 | 3.73 | 3.26
5 | CCTCGGAGGACATAAGGTCAGAGCTGTCCGCTTT | 2.39 | 2.6 | 0.959 | 1.75 | -0.328 | 2.45 | 0.338 | 0.85 | -0.243 | 0.319
6 | GCGACTGTGGCATCAGCAGGTTACCATAACTTAA | -0.475 | -0.391 | -0.237 | -0.0453 | -0.969 | 0.0749 | 0.0982 | -0.457 | -0.399 | -0.487
7 | AGTCAAAGTTCATCTAGATAACGTAAGATATGCT | 7.05 | 5.89 | 5.02 | 4.13 | 1.82 | 5 | 6.44 | 6.12 | 3.12 | 5.43
8 | GCTAGCAGACCATTTGGGTCACTCAATGACGGGC | -0.199 | -0.301 | -0.619 | -0.213 | -1.15 | 0.904 | 0.52 | -0.0173 | -0.573 | -0.229
9 | ATCGATAGGTCGTGAGGTGAGTATACAGAAAGGC | 1.25 | 1.3 | -0.0722 | 1.07 | 0.187 | 2.43 | 1.32 | 1.08 | 0.506 | 0.989
10 | ATCTCTAGGTAAAGAGAGTTCAGTGAATGCAAAT | 0.502 | 4.09 | 1.76 | 1.41 | 0.27 | 1.34 | 0.263 | 0.567 | 0.0587 | 0.356
11 | ACTATTAGTTGAGACGAGGGCGACCGATAGGTTG | 0.0775 | -0.2 | 0.0498 | -0.401 | 8.35e-05 | -0.485 | 0.629 | -0.198 | 0.0514 | -0.0518
12 | GGAAAGAGGGCAAGTTGATAGCAGAGTTTGATGG | 1.6 | 1.58 | 0.345 | 1.25 | 0.718 | 2.15 | 1.14 | 1.59 | 0.606 | 1.04
13 | CTAACTAGGTCATTGACAGGACAGTGAATAGTAA | 4.3 | 3.33 | 0.788 | 2.12 | 0.469 | 5.03 | 8.17 | 6.99 | 4.79 | 6.51
14 | TCTAGCAGGCCAGAGGGTCCCTCAAGAGGTACGG | -1.21 | -0.594 | -0.832 | -1.08 | -1.75 | -0.293 | 0.254 | 1.14 | 1.15 | 0.873
15 | GCTCGGAGGACAAGGTCAGAGCCTTGTCCGTAGA | 2.67 | 2.08 | -0.456 | 1.59 | -0.419 | 2.91 | 0.887 | 2.22 | -0.306 | 1.23
16 | TCTTTTAGATCAACAGGAGGTTAAGAAAGATCGA | 1.27 | 1.43 | 0.248 | 1.57 | 0.898 | 1.55 | 0.2 | 2.27 | 3.57 | 3.17
17 | AATACAGGGTTACTAGGCCAGAGTAGGTACGAAT | 0.737 | 1.26 | 0.201 | 1.17 | 0.122 | 3.39 | 4.79 | 4.22 | 1.52 | 3.29
18 | TAGCCTAGGTCATCGGGCCAGTATAGTACGCATC | 4.52 | 3.33 | 0.51 | 2.29 | 0.0366 | 3.91 | 3.13 | 3.04 | 0.482 | 2.16
19 | CCTGGTAGGTCATGGTCAGCTAATCTACAGTATG | 3.94 | 3.15 | 0.527 | 2.3 | 0.0201 | 4.05 | 4.22 | 4.12 | 1.32 | 3.01
20 | AGAATGAGGTTATACGTAGACCAGGGAAGAAAGT | 2.15 | 1.62 | -0.0461 | 1.41 | -0.0466 | 3.11 | 1.74 | 1.98 | 0.485 | 1.29
21 | TCGAGTAGGTTACCAATGGTGCATTCAGCTTTCT | -0.236 | 1.22 | -0.491 | 0.425 | -1.1 | 0.801 | 0.0197 | 1.1 | 0.784 | 1.06
22 | AGAATGAAGTTACCAAAGATCAGGGAAACGCTTG | -0.327 | 0.631 | -0.337 | -0.292 | -0.771 | -0.153 | 0.523 | 0.0888 | 0.0872 | 0.08
23 | AATACAGGGTCATAGTAGGCCAGAGTACGCACAG | 7.09 | 6.14 | 2.31 | 4.62 | 1.5 | 5.82 | 6.42 | 5.33 | 2.62 | 4.34
24 | CCAGAAAGGTGAGAAGGTAACTCAGCCTCGATTA | 0.521 | 0.782 | -0.167 | 0.842 | -0.293 | 2.47 | 1.02 | 1.49 | 0.32 | 0.796
